High-throughput results: PubChem, National Center for Advancing Translational Sciences (NCATS)
Hits are enriched below; roughly 2.6% of the tested compounds scored in any of these assays.
hERG WT inh – KCNH2 (human, wildtype) channel inhibition | Q12809 | U2OS, BacMam KCNH2, thallium flux FluxOr; hits give low values | activity change, % at 1.84 µM | hit rate 0.37% among 340,000;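 active = maximum activity change below -70%; inconclusive = maximum activity change between -70% and -50%; inactive = maximum activity change above -50%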; also: % is scaled to controls: 0 for no effect and ±100 for the full control effect
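U2OS cells were transduced with wild-type KCNH2 virus (2.03 x 10^8 / mL) for 4 h at room temperature, then cultured overnight at 37 C. Thallium flux was read with FluxOr dye. Rate constants were normalized to DMSO controls.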
ClpP mod – qHTS Assay for Activators of ClpP; ATP-dependent Clp protease proteolytic subunit (Bacillus subtilis (strain 168)), P80244; purified B. subtilis ClpP, FRET peptide cleavage, 20 min; Potency, µM (highest dose often 57.5 µM), inactives show top-dose activity change, negative = active; hit rate 1.9% among 340,000; active = well fitted falling curve with a large enough effect; inconclusive = small, poorly fitted or top-dose-only effect; inactive = no such curve, though single readings can be large or run the other way; also: potency is read from the fitted curve at half-maximal effect; the source files actives as falling curves though it sought activators and does not explain the sign; nearly all actives have a fitted effect of over 65% in size
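Purified B. subtilis ClpP, 10 microg/mL final in Tris/HCl pH8 with KCl, BSA, glycerol and Tween-20, cleaved an Abz/nitrotyrosine-quenched decapeptide. Fluorescence (ex 320, em 430) was read at 0 and 20 min at room temperature. Delta was normalized to 5.8 microM ADEP and DMSO/no-enzyme controls.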
KCNH2 3.1 block – blocks the human KCNH2 3.1 channel isoform; U2OS KCNH2 3.1, thallium flux FluxOr; hits give low values; activity change, % (tested at about 1.8 µM); hit rate 0.95% among 340,000;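 active = maximum activity change below -70%; inconclusive = maximum activity change from -70% to -50%; inactive = maximum activity change above -50%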;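 also: thallium influx rate constant from kinetic fluorescence after stimulation buffer; % is scaled to controls: 0 for no effect and ±100 for the full control effect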
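Steps: virus added to U2OS suspension (4 h, RT, dark); medium with 10% FBS added, cells plated, 37 C overnight; FluxOr/Red40 loading buffer 45 min RT; stimulation buffer, 2 min kinetic read; rate constant normalized.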
p53 reactivator – mutant p53 re-activation in reporter cells; H1299 p53-A138V BP100-luciferase reporter, luminescence, 24 h; Potency, µM (series often up to 92.2 µM), for the others: at the top dose activity change, positive = activation, actives largely listed as activators; hit rate 0.063% among 320,000; active = well fitted activation curve with a large enough effect; inconclusive = small, poorly fitted or top-dose-only effect; inactive = no such curve, though single readings can be large or run the other way; also: potency is read from the fitted curve at half-maximal effect; % of control where 0% means no effect; nearly all actives have a fitted effect of over 45% in size
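H1299 (p53-null), stable ts p53-A138V + BP100-Luc; 1000 cells/well, Opti-MEM/10% FBS; cpd 4 pt, 1:5; 24 h, 37 deg C, 5% CO2; detection reagent 10 min RT; luminescence.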
TRPV1 potentiator – enhances activation of the human vanilloid receptor TRPV1. TRPV1-expressing cells, Fluo-8 calcium influx, capsaicin EC20 potentiation. hit rate 0.02% among 320,000. Q8NER1. potentiation, % at 8.33 µM; in the data active = potentiation above about 80%; inconclusive = between about 30% and that limit; also: 0% is about no effect
Target sequence (Q8NER1 whole entry, looked up): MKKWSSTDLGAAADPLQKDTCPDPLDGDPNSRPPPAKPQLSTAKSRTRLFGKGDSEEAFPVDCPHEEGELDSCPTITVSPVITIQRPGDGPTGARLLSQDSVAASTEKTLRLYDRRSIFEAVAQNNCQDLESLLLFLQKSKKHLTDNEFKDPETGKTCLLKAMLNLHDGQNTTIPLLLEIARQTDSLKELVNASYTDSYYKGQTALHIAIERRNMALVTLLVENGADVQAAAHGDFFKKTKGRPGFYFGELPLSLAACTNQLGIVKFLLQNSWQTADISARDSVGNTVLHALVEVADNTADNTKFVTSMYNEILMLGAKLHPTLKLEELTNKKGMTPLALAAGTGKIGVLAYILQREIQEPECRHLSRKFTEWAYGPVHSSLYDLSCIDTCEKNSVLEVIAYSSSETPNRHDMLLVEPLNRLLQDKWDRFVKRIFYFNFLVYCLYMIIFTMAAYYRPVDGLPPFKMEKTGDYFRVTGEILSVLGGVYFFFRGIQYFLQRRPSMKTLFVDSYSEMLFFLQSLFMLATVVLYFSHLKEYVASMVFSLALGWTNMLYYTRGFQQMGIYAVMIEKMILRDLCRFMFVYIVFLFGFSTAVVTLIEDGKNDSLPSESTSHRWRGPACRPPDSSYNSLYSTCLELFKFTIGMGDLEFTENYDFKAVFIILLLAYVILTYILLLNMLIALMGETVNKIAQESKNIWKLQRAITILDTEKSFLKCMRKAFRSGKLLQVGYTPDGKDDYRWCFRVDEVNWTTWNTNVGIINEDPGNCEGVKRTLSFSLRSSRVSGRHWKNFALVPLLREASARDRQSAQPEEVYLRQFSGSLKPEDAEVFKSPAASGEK
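Cells expressing TRPV1 were dye-loaded with Fluo-8 and read kinetically: 10 s baseline, 3 min after compound (agonist portion), then 2 min after EC20 capsaicin (allosteric enhancer portion). Calcium-bound dye fluorescence at 480/520 nm.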
TRPV1 agonist – activates the human vanilloid receptor TRPV1 | Q8NER1 | TRPV1-expressing cells, Fluo-8 calcium influx, agonist mode | activation, % at 8.33 µM | hit rate 0.19% among 320,000; in the data active = activation above about 80%; inconclusive = between about 30% and that limit; also: 0% is about no effect
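Cells expressing TRPV1 were dye-loaded with Fluo-8 and read kinetically: 10 s baseline, 3 min after compound (agonist portion), then 2 min after EC20 capsaicin (allosteric enhancer portion). Calcium-bound dye fluorescence at 480/520 nm.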
* = called active by the depositor.

What do the screens show for `CCc1ccc(NC(=O)Nc2ccc3c(c2)N(C)C(=O)CS3)cc1`?
hERG WT inh: -6.6; ClpP mod: -0.8%; KCNH2 3.1 block: 10.4; p53 reactivator: -3.1%; TRPV1 potentiator: -7.1; TRPV1 agonist: 87.6*

Results for Cc1ccc2oc(-c3cc(NC(=O)c4ccc5c(c4)OCCO5)cc(C)c3O)nc2c1 ?
ClpP mod: 1.0%

How did CCSC1=C(C#N)C(c2ccccc2C)CC(=O)N1 (configuration not stated) do in these assays?
hERG WT inh: 7.5; ClpP mod: 1.1%; KCNH2 3.1 block: 5.7; p53 reactivator: -10.5%; TRPV1 potentiator: 2.0; TRPV1 agonist: 1.1

Results for CN(C)CCCNc1nc2cc(-c3cnn(Cc4ccccc4)c3)sc2c(=O)n1C ?
ClpP mod: -0.1%

Results for Cc1cccc(NC(=O)c2ccc(NCCc3ccccc3)c([N+](=O)[O-])c2)c1 ?
hERG WT inh: -16.2; ClpP mod: -0.9%; KCNH2 3.1 block: -189.5*; p53 reactivator: 6.7%; TRPV1 potentiator: 2.9; TRPV1 agonist: 3.8

How did N#Cc1cc(N)ccc1Sc1ccc(Cl)cc1 do in these assays?
hERG WT inh: -3.4; ClpP mod: 28.2µM*; KCNH2 3.1 block: -8.2; p53 reactivator: -5.8%; TRPV1 potentiator: -0.4; TRPV1 agonist: 3.2

Results for CC(OC(=O)CC1CCCCC1)C(=O)Nc1ccc(F)cc1 (configuration not stated) ?
hERG WT inh: 2.9; KCNH2 3.1 block: -6.8; p53 reactivator: -5.4%; TRPV1 potentiator: -14.6; TRPV1 agonist: 83.2*

How did COc1cccc(NC(=O)CN2CCN(S(=O)(=O)c3ccc(F)cc3)CC2)c1 do in these assays?
hERG WT inh: -0.6; ClpP mod: 0.4%; KCNH2 3.1 block: 2.8; p53 reactivator: -3.8%; TRPV1 potentiator: -7.1; TRPV1 agonist: -0.4

How did CC(C)(C)c1ccc(C(=O)N/N=C/c2ccccn2)cc1 do in these assays?
hERG WT inh: -18.2; ClpP mod: -1.4%; KCNH2 3.1 block: 0.3; p53 reactivator: inconclusive; TRPV1 potentiator: -2.0; TRPV1 agonist: 82.6*

What do the screens show for `Cc1ccc(C(=O)C(c2ccccc2)N2Cc3ccccc3C2=N)cc1` (configuration not stated)?
hERG WT inh: -4.6; ClpP mod: 3.16µM*; KCNH2 3.1 block: -72.9*; p53 reactivator: -2.7%; TRPV1 potentiator: -1.1; TRPV1 agonist: inconclusive

How did O=C(NCc1ccccc1Cl)c1nnc(Cc2ccc(Cl)cc2)o1 do in these assays?
ClpP mod: -1.9%

How did Cc1c(CCO)sc[n+]1CC(=O)c1ccccc1 do in these assays?
ClpP mod: 1.1%

Results for CCOC(=O)c1ccccc1S(=O)(=O)N1CCN(c2nc(-c3cccs3)nc3ccccc23)CC1 ?
ClpP mod: 4.1%

Results for CCS(=O)(=O)N1CCC(C(=O)Oc2ccccc2OC)CC1 ?
hERG WT inh: -2.0; ClpP mod: 1.3%; KCNH2 3.1 block: 13.3; p53 reactivator: 14.5%; TRPV1 potentiator: 7.9; TRPV1 agonist: 2.4

Results for COc1ccc(-c2c(C)nn3c(C(F)(F)F)cc(-c4ccc(C)cc4)nc23)cc1 ?
ClpP mod: -0.9%

What do the screens show for `O=c1c2cn[nH]c2nc(SCc2c(F)cccc2F)n1-c1ccc(Cl)cc1`?
hERG WT inh: -229.9*; ClpP mod: 8.5%; KCNH2 3.1 block: 4.0; p53 reactivator: -0.5%; TRPV1 potentiator: -9.6; TRPV1 agonist: -1.0

How did COc1ccc2ccccc2c1/C=N/Nc1cccc(C(=O)O)c1 do in these assays?
hERG WT inh: -10.9; KCNH2 3.1 block: 5.5; p53 reactivator: inconclusive; TRPV1 potentiator: inconclusive; TRPV1 agonist: -1.6

How did CCc1c(C)nc2c(-c3ccccc3)c[nH]n2c1=O do in these assays?
hERG WT inh: 11.5; KCNH2 3.1 block: 9.7; TRPV1 potentiator: 9.8; TRPV1 agonist: 2.1

What do the screens show for `CCc1cc2c(=O)c(-c3cscn3)coc2c(CN(C)C)c1O`?
hERG WT inh: -3.8; ClpP mod: 15.8µM*; KCNH2 3.1 block: 5.8; p53 reactivator: 7.5%; TRPV1 potentiator: 4.5; TRPV1 agonist: -4.2

How did Cc1ccc(NC(=O)C(Cc2ccccc2)N2Cc3ccccc3C2=O)cc1Cl (configuration not stated) do in these assays?
ClpP mod: 0.1%

How did CCCCCCN1CCN(C2CN(Cc3ccc([N+](=O)[O-])cc3)S(=O)(=O)C2)CC1 (configuration not stated) do in these assays?
hERG WT inh: -96.1*; ClpP mod: -0.3%; KCNH2 3.1 block: -112.3*

Results for O=C1[C@H](Cc2ccccc2)NC/C=C\C[C@@H](c2ccc(Cl)cc2)N1Cc1ccccc1 ?
ClpP mod: 1.7%

Results for O=C(Nc1ccc(Cl)cc1)C1CCN(c2nc3ccccc3n3cccc23)CC1 ?
ClpP mod: 28.2µM*

How did C=C(c1ccc2ccccc2n1)c1cccs1 do in these assays?
ClpP mod: -0.1%

Results for Cc1cc(N2CCC(C)CC2)nc2ccc(N3C(=O)CCC3=O)cc12 ?
hERG WT inh: 12.8; ClpP mod: 39.8µM*; KCNH2 3.1 block: -5.4; p53 reactivator: 6.4%; TRPV1 potentiator: 5.4; TRPV1 agonist: -4.2

How did Cc1ccc(Oc2nc3ccccc3n3cccc23)cc1 do in these assays?
hERG WT inh: -19.2; ClpP mod: 22.4µM*; KCNH2 3.1 block: -28.0; p53 reactivator: 2.5%; TRPV1 potentiator: 14.0; TRPV1 agonist: 3.9

How did C[N+](C)(C)CCN(Cc1ccc(Cl)cc1)c1ccccn1 do in these assays?
hERG WT inh: -16.5; ClpP mod: 25.1µM*; KCNH2 3.1 block: 0.9; p53 reactivator: 4.0%; TRPV1 potentiator: 25.5; TRPV1 agonist: 0.8

What do the screens show for `O=C(Nc1ccnn1C1CCN(Cc2ccccc2)CC1)C1CCCC1`?
hERG WT inh: 35.0; ClpP mod: 0.4%; KCNH2 3.1 block: 15.9; p53 reactivator: 21.2%; TRPV1 potentiator: -9.0; TRPV1 agonist: 9.9

Results for CCOC(=O)c1[nH]c2cc3c(cc2c1NC(=O)CN1CCc2ccccc2C1)OCO3 ?
hERG WT inh: 9.1; ClpP mod: 3.16µM*; KCNH2 3.1 block: -23.9; p53 reactivator: -0.4%; TRPV1 potentiator: 14.6; TRPV1 agonist: -1.2
